# Experimental data published in PubChem BioAssay (NCATS).
# Inconclusive results are not listed. The source made the active and inactive calls. Unless noted, calls follow the shape of the dose curve; as a rule, active = well fitted inhibition curve with a large enough effect; inconclusive = small, poorly fitted or top-dose-only effect; inactive = flat fitted curve, though single readings scatter.
# How the values were obtained:
# [1] = qHTS for identification of novel therapeutic agents for treatment of microphthalmiaassociated transcription factor (MiT) renal cell carcinoma (RCC) (AID 1963991; calls by dose curve); details: CellTiter-Glo, 48 h; for z-score: stronger effect = lower value
# How it was run: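 Viability of three TFE3-fusion renal carcinoma lines measured by CellTiter-Glo after 48 h treatment with each of 1912 compounds at 11 concentrations. Responses scaled between DMSO (100%) and empty wells (0%) before curve fitting.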
# [2] = qHTS profiling for inhibitors of Plasmodium falciparum proliferation (AID 504749); also: nearly all actives have a fitted effect of over 60% in size;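 as to activity, negative = inhibition: 0% = DMSO vehicle and full inhibition = artemisinin control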; details: P. falciparum in erythrocytes, SYBR Green DNA, 72 h, at 28.7 µM (top of the series)
# How it was run: (§1)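 Fluorescence of SYBR Green-bound parasite DNA, read at 485/535 nm, served as the growth measure. Infected erythrocytes were cultured with compound 72 h; artemisinin (0.29 uM) and DMSO wells defined the normalization range.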
# [3] = test system: 3D7; test: as above; details: P. falciparum in erythrocytes, SYBR Green DNA, 72 h; series mostly up to 28.7 µM
# How it was run: as §1
# [4] = test system: 7G8; test: as above; details: P. falciparum in erythrocytes, SYBR Green DNA, 72 h; series mostly up to 28.7 µM
# How it was run: as §1
# [5] = test system: AA1029; test: as above; details: P. falciparum in erythrocytes, SYBR Green DNA, 72 h; series mostly up to 28.7 µM
# How it was run: as §1
# [6] = test system: AS120; test: as above; details: P. falciparum in erythrocytes, SYBR Green DNA, 72 h; series mostly up to 28.7 µM
# How it was run: as §1
# [7] = test system: ATS189; test: as above; details: P. falciparum in erythrocytes, SYBR Green DNA, 72 h; series mostly up to 28.7 µM
# How it was run: as §1
# [8] = test system: ATS95; test: as above; details: P. falciparum in erythrocytes, SYBR Green DNA, 72 h; series mostly up to 28.7 µM
# How it was run: as §1
# [9] = TFE3-RCC UOK109 viability, measured here: UOK109 Z-AUC
# [10] = TFE3-RCC viability, measured here: UOK124 Z-AUC
# [11] = TFE3-RCC viability, measured here: UOK145 Z-AUC
# Potency is read from the fitted curve at half-maximal effect.
structure (smiles),measurement,setting,value
CCCCC[C@H](O)C=C[C@H]1[C@H](O)CC(=O)[C@H]1CCCCCCC(=O)O,z-score,[1]; [9],1.1
same,z-score,[1]; [10],0.386
same,z-score,[1]; [11],1.28
CN1CC(=O)N2C(Cc3c([nH]c4ccccc34)[C@H]2c2ccc3c(c2)OCO3)C1=O (stereo not given in full),"activity, negative = inhibition",[2]; parasite line A,3.25% (inactive)
same,"activity, negative = inhibition",[2]; parasite line B,5.31% (inactive)
same,Potency,[3],inactive
same,Potency,[4],10 µM (active)
same,Potency,[5],inactive
same,Potency,[6],inactive
same,Potency,[7],inactive
same,Potency,[8],inactive
CC1(C)[C@H]2CC[C@]3(C)[C@@H](C(=O)C=C4[C@@H]5C[C@@](C)(C(=O)O)CC[C@]5(C)CC[C@]43C)[C@@]2(C)CC[C@@H]1O,z-score,[1]; [9],0.727
same,z-score,[1]; [10],0.724
same,z-score,[1]; [11],0.985
C[C@@H](O)[C@H]1C(=O)N2C(C(=O)OCOC(=O)C(C)(C)C)=C(SC3CN(C4=NCCS4)C3)[C@H](C)[C@H]12,z-score,[1]; [9],1.65
same,z-score,[1]; [10],-0.138
same,z-score,[1]; [11],0.788
N=C1SC(=Cc2ccc(-c3ccc4c(c3)C(=O)NC4=O)o2)C(=O)N1c1ccc(Br)cc1,z-score,[1]; [9],0.374
same,z-score,[1]; [10],0.836
same,z-score,[1]; [11],0.868
C[C@]12CCC3=C4CCC(=O)C=C4CC[C@@H]3[C@H]1CC[C@@]2(O)CC#N,z-score,[1]; [9],0.693
same,z-score,[1]; [10],0.709
same,z-score,[1]; [11],-0.023
CO[C@H]1/C=C\O[C@@]2(C)Oc3c(C)c(O)c4c(O)c(c5c(nc6cc(C)ccn65)c4c3C2=O)NC(=O)C(C)=CC=C[C@H](C)[C@H](O)[C@@H](C)[C@@H](O)[C@@H](C)[C@H](OC(C)=O)[C@H]1C,z-score,[1]; [9],0.788
same,z-score,[1]; [10],1.17
same,z-score,[1]; [11],0.817
CC[C@]1(O)C[C@H]2CN(CCC3=c4ccccc4=N[C]3[C@@](C(=O)OC)(c3cc4c(cc3OC)N(C)[C@H]3[C@@](O)(C(N)=O)[C@H](O)[C@]5(CC)C=CCN6CC[C@]43[C@@H]65)C2)C1,Potency,"[1]; TFE3-RCC UOK109 viability, active = Z-AUC below -0.8 in all three lines",0.332 µM (active)
same,z-score,[1]; [9],-0.8
same,z-score,[1]; [10],-1.02
same,z-score,[1]; [11],-0.904
